Results as given in the supplement of paper PMC10849652.
About 8,800 targets were measured; listed, in parts, are those with a hit and a random draw of the rest. About 0.5% of all pairs of compound and target were hits. Unmarked numbers belong to inactive results.

How the values were obtained:
Experiment in all cases: log2 fold change, soluble protein after heating vs DMSO (PISA); higher = thermal stabilisation; K562 lysate, 10 uM; active = over 0.2 and 3.5 SD of the protein, either way, in both replicates (recomputed)
[1] = compound: C#Cc1cccc(Nc2ncnc3cc(OCCOC)c(OCCOC)cc23)c1 [erlotinib]
Procedure, shortened: (§1)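 A 30 min treatment with 10 μM compound was applied to crude K562 extract at 1 mg/mL protein in PBS pH 7.4 with 1 mM MgCl2. Heating for 3 min spanned 48°C-58°C, after which aliquots were pooled, adjusted to 0.5% NP-40 at 4°C and spun at 21,000xg for 90 min. TMTpro 16plex LC-MS/MS of the supernatant, with channel sums equalised, gave values recorded as log-two fold change in thermal stability against solvent controls, from duplicates.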

[2] = compound: C/C(=N\NC(=O)C1=CC(=CC=C1)S(=O)(=O)N2CCOCC2)/C3=C(C=CC(=C3)Cl)O
Procedure, shortened: as §1

[3] = compound: C1=CC(=CC=C1C2=NC3=C(N2)C=C(C=C3)C(=O)N)OC4=CC=C(C=C4)Cl
Procedure, shortened: as §1

[4] = compound: C1=CC2=C(C=CC(=C2)/C=C\3/C(=O)NC(=NCC4=CC=CS4)S3)N=C1
Procedure, shortened: as §1

[5] = compound: C1=CC2=NC=CN=C2C=C1/C=C/3\C(=O)NC(=O)S3
Procedure, shortened: as §1

[6] = compound: C1=CC=C(C=C1)C2=NC(=C(N2)C3=CC=NC=C3)C4=CC(=C(C=C4)Cl)O
Procedure, shortened: as §1

[7] = compound: C1=CC=C2C(=C1)C3=NNC4=CC=CC(=C43)C2=O
Procedure, shortened: as §1

[8] = compound: C1CCN(C1)C(=O)NC2=CC=CC(=C2)NC3=NC=C(C(=N3)NCCC4=CN=CN4)Br
Procedure, shortened: as §1

[9] = compound: C1CN(CCC1(CC2=CC=C(C=C2)Cl)N)C3=NC=NC4=C3C=CN4
Procedure, shortened: as §1

[10] = compound: C1COCCN1CCN2C3=CC=CC=C3N=C2NC(=O)C4=CC(=CC=C4)[N+](=O)[O-] [IRAK-1-4 Inhibitor I]
Procedure, shortened: as §1

Sequence of UniProt O95260 (O95260 whole entry, looked up): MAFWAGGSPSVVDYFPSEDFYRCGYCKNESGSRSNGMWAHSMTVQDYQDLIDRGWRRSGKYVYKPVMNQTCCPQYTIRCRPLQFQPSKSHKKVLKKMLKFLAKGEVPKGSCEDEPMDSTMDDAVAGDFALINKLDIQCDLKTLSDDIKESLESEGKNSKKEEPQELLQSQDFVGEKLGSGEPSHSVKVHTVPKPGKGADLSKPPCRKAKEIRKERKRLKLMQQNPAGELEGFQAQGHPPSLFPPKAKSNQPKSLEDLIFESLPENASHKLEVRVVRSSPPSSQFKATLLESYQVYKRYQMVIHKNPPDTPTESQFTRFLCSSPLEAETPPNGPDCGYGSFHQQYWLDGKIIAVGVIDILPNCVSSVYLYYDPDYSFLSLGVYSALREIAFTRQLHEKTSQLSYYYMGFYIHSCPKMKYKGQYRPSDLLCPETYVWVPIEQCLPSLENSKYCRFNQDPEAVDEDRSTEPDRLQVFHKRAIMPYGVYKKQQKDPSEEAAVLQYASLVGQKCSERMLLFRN
Sequence of UniProt Q8N960 (Q8N960 whole entry, looked up): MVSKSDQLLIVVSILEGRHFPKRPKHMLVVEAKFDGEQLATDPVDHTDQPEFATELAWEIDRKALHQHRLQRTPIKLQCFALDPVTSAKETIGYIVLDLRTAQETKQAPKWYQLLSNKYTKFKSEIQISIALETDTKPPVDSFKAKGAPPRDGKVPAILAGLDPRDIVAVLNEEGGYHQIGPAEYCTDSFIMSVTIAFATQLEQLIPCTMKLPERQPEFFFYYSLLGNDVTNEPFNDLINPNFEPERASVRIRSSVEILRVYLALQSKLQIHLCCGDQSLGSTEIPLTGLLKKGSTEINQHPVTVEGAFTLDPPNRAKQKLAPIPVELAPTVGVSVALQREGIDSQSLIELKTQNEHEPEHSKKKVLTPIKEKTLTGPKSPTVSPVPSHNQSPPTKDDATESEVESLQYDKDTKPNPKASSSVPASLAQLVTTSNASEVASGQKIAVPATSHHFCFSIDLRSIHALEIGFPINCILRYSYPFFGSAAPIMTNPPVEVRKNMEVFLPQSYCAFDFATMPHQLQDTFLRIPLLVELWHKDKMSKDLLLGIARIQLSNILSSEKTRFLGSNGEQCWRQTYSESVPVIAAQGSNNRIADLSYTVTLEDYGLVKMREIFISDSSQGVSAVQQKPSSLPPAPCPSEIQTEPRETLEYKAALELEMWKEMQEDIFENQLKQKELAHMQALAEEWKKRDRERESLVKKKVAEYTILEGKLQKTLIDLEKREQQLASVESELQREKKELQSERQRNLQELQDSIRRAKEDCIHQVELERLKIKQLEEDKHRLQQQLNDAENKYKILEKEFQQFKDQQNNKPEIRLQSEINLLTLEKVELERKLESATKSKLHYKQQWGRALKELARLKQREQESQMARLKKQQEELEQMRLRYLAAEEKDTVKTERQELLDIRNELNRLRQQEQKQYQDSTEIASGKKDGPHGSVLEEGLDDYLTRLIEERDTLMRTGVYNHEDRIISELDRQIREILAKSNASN
Sequence of UniProt O75909 (O75909 whole entry, looked up): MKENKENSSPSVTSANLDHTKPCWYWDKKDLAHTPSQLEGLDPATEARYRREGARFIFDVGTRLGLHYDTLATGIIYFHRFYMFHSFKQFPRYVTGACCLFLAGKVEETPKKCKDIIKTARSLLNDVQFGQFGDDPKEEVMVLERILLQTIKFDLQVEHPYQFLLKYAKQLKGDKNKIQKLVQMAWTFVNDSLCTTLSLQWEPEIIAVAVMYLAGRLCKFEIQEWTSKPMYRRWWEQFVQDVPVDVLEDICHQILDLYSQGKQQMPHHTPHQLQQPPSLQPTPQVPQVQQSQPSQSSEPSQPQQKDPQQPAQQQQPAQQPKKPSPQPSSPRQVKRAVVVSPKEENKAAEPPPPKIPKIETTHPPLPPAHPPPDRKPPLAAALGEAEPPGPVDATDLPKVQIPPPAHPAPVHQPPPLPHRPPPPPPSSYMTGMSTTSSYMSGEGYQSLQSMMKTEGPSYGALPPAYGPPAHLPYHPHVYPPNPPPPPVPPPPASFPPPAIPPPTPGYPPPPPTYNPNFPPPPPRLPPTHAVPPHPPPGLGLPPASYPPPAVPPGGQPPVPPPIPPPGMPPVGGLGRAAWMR
Sequence of UniProt Q6PJG6 (Q6PJG6 whole entry, looked up): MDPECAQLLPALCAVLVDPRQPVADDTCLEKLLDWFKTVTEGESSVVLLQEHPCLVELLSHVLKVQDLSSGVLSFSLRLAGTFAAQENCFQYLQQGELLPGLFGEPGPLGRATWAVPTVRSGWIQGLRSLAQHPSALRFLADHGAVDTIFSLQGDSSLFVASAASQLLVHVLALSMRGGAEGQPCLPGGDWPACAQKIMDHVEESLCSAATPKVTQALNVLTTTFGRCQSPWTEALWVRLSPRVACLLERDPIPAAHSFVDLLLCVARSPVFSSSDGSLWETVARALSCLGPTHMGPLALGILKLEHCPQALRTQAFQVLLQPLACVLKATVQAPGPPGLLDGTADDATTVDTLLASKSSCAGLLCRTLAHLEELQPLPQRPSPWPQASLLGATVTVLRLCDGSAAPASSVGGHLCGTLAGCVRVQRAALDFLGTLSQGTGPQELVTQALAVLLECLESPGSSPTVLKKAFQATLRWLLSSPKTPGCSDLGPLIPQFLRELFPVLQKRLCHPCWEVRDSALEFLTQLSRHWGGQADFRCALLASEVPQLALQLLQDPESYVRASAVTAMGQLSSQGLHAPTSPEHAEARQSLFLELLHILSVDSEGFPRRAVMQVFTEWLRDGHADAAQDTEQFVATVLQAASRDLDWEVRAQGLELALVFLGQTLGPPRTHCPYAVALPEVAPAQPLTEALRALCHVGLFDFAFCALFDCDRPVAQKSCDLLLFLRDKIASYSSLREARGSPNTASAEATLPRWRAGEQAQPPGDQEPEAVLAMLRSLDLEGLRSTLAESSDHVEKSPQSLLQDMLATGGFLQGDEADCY
Sequence of UniProt P49918 (P49918 whole entry, looked up): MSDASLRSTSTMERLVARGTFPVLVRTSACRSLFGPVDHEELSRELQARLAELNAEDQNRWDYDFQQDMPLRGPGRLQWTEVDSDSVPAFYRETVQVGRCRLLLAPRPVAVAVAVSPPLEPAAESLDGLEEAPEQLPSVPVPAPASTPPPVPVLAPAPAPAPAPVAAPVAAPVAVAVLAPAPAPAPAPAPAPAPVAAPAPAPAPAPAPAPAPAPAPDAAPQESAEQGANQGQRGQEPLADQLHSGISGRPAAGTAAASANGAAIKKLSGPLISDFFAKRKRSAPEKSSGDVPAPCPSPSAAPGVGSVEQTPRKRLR
Sequence of UniProt Q9UEE9 (Q9UEE9 whole entry, looked up): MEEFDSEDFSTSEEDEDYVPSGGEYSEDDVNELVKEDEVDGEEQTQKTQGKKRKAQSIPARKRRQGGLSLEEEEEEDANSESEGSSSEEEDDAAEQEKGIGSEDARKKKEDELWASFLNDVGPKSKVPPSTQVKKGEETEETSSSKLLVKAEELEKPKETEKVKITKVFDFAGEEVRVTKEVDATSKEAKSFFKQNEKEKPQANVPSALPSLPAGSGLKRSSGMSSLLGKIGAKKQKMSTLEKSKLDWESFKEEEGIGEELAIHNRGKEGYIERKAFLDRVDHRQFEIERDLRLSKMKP
Sequence of UniProt P04632 (P04632 whole entry, looked up): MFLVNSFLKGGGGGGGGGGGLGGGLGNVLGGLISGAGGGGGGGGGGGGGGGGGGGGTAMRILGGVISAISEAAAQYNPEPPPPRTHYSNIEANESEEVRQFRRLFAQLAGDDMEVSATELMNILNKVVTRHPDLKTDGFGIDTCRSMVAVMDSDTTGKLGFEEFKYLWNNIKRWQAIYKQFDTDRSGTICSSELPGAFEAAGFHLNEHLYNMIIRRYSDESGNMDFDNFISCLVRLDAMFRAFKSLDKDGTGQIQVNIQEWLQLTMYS
Sequence of UniProt P22676 (P22676 whole entry, looked up): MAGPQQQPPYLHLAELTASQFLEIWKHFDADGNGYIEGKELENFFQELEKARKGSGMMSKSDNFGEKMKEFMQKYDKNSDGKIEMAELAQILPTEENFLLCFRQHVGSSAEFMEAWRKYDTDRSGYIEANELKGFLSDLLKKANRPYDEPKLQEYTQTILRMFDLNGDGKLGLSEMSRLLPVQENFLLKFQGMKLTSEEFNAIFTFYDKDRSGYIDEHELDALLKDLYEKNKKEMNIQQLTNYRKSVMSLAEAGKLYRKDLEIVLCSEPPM
Sequence of UniProt Q7Z3E2 (Q7Z3E2 whole entry, looked up): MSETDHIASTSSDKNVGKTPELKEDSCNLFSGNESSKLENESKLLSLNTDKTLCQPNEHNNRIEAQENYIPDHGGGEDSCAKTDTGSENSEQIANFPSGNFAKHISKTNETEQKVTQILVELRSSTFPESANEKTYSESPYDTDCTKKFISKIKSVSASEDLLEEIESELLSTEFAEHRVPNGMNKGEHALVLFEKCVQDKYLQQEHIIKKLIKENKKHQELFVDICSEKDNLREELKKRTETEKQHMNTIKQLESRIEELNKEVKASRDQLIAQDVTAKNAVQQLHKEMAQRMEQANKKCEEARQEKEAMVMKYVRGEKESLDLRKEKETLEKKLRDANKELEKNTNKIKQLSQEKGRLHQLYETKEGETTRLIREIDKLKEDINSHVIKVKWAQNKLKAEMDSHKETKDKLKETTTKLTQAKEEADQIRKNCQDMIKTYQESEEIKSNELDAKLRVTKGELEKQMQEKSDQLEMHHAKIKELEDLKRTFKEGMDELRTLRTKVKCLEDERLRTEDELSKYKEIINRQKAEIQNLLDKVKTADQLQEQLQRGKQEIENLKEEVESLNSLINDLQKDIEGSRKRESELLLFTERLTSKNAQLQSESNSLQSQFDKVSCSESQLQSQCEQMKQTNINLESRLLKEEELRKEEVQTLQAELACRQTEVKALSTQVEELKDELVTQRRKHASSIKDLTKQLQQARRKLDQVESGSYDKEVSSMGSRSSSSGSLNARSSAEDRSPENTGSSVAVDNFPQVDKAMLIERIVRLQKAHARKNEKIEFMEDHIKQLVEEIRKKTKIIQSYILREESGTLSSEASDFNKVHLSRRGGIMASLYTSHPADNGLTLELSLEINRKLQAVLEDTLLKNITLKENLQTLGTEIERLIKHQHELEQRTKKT

Target | log2 fold change [1] | log2 fold change [2] | log2 fold change [3] | log2 fold change [4] | log2 fold change [5] | log2 fold change [6] | log2 fold change [7] | log2 fold change [8] | log2 fold change [9] | log2 fold change [10]
CCPG1 isoform 5 (UniProt Q9ULG6) | -0.014 | 0.08 | 0.082 | 0.017 | 0.024 | 0.067 | -0.119 | 0.019 | 0.053 | -0.03
C18orf25 isoform 2 (UniProt Q96B23) | 0.031 | 0.098 | -0.059 | -0.002 | 0.185 | 0.055 | -0.011 | -0.01 | -0.063 | 0.003
C15orf41 (UniProt Q9Y2V0) | 0.008 | 0.073 | 0.032 | 0.112 | -0.097 | 0.014 | -0.04 | -0.028 | -0.076 | -0.012
CHD1L (UniProt Q86WJ1) | -0.017 | 0.007 | -0.028 | 0.036 | 0.031 | -0.014 | -0.054 | -0.012 | 0.013 | 0.003
C16orf70 (UniProt Q9BSU1) | 0.023 | 0.194 | -0.06 | 0.271 (active) | 0.033 | -0.128 | -0.193 | 0.016 | 0.055 | -0.021
CDK11B (UniProt P21127) | 0.01 | 0.025 | -0.029 | 0.008 | -0.018 | 0.017 | -0.049 | -0.016 | -0.003 | -0.021
CCAR2 (UniProt Q8N163) | -0.004 | -0.006 | -0.003 | -0.01 | 0.01 | 0.005 | 0.001 | 0 | 0.001 | -0.009
C2CD5 isoform 3 (UniProt Q86YS7) | 0.021 | -0.047 | 0.017 | -0.024 | -0.048 | -0.034 | -0.046 | -0.045 | 0.024 | 0.054
AURKA (UniProt O14965) | 0.111 | -0.028 | -0.033 | 0.008 | 0 | -0.039 | 0.359 | 0.483 | -0.004 | 0.129
BLOC1S6 (UniProt Q9UL45) | -0.008 | 0.007 | 0.029 | 0.027 | 0.001 | 0.002 | -0.004 | 0.093 | -0.01 | -0.031
ATE1 isoform 2 (UniProt O95260) | -0.022 | -0.01 | 0.002 | -0.063 | 0.027 | 0.007 | 0.021 | 0.054 | 0.013 | -0.038
ATG13 isoform 2 (UniProt O75143) | 0.019 | -0.055 | -0.033 | 0.021 | -0.001 | -0.004 | 0.02 | -0.031 | 0.019 | 0.006
BRAT1 (UniProt Q6PJG6) | 0.05 | -0.01 | -0.052 | 0.006 | 0.026 | 0.03 | -0.075 | 0.003 | -0.013 | -0.013
BOLA2 (UniProt Q9H3K6) | 0.008 | 0.078 | -0.112 | -0.007 | 0.032 | 0.01 | 0.039 | 0.034 | 0.006 | 0.013
CARNMT1 (UniProt Q8N4J0) | 0 | 0.004 | 0.028 | -0.019 | 0.029 | -0.015 | -0.05 | -0.008 | -0.011 | 0.029
CCDC22 (UniProt O60826) | -0.039 | -0.007 | 0.002 | 0.02 | -0.03 | -0.017 | -0.06 | 0.007 | 0.03 | 0.011
CASP9 (UniProt P55211) | -0.007 | 0.008 | 0.008 | 0.03 | 0.069 | -0.002 | -0.008 | 0.014 | 0.006 | 0.034
CASP6 (UniProt P55212) | -0.006 | 0.031 | -0.006 | -0.004 | 0.006 | 0 | -0.005 | 0.012 | 0.017 | 0.015
CASP3 (UniProt P42574) | -0.002 | -0.02 | 0.044 | -0.001 | 0.034 | 0.02 | -0.042 | 0.011 | 0.039 | -0.007
CEP120 (UniProt Q8N960) | 0.044 | -0.124 | -0.03 | -0.02 | 0.004 | -0.007 | -0.142 | 0.168 | 0.215 | 0.018
CDKN1C (UniProt P49918) | -0.021 | 0.34 | -0.015 | -0.159 | 0.065 | -0.032 | -0.461 (active) | 0.053 | 0.009 | 0.069
CALB2 (UniProt P22676) | 0.021 | 0.045 | -0.04 | -0.103 | -0.077 | 0.02 | 0.043 | 0.056 | 0.065 | 0.08
CAPNS1 (UniProt P04632) | -0.066 | 0.001 | -0.023 | 0.025 | 0.006 | -0.008 | 0.082 | -0.007 | -0.039 | -0.005
CFDP1 (UniProt Q9UEE9) | -0.027 | -0.023 | 0.067 | -0.024 | -0.02 | -0.004 | 0.033 | -0.03 | 0.011 | -0.017
CCNC (UniProt P24863) | 0.081 | -0.158 | -0.078 | -0.102 | 0.127 | -0.045 | 0.163 | -0.087 | -0.049 | -0.008
CCNK isoform 4 (UniProt O75909) | -0.018 | -0.022 | -0.012 | -0.016 | -0.062 | -0.039 | -0.001 | 0.01 | 0.002 | -0.021
CCDC186 (UniProt Q7Z3E2) | -0.018 | 0.026 | 0.01 | 0.007 | -0.03 | -0.009 | -0.027 | -0.039 | 0.007 | 0.016
CARHSP1 (UniProt Q9Y2V2) | 0.011 | 0.022 | -0.033 | -0.06 | 0.006 | -0.026 | 0.027 | 0.01 | 0.011 | 0.024
CDS2 (UniProt O95674) | -0.023 | 0.004 | -0.087 | -0.008 | -0.011 | 0.079 | -0.027 | -0.056 | 0.01 | 0.214 (active)
